In the supplement of paper PMC11732987, “Enantioselective OTUD7B fragment discovery through chemoproteomics screening and high-throughput optimisation” (Communications Chemistry, 2025):

How the values were obtained:
Assay in all cases: log2 ratio of Biotin-Ahx-Ub-VS probe labelling (fragment/DMSO); higher = less target engagement (more negative = stronger competition), active = hit call of the paper (q ≤ 0.05, log2 ratio ≤ -1)
Conditions in all cases: compound concentration: 200 uM; treatment time: 3 h
USP42 = biological target: T1, USP42 (UniProt Q9H9J4)
T1 sequence (whole entry): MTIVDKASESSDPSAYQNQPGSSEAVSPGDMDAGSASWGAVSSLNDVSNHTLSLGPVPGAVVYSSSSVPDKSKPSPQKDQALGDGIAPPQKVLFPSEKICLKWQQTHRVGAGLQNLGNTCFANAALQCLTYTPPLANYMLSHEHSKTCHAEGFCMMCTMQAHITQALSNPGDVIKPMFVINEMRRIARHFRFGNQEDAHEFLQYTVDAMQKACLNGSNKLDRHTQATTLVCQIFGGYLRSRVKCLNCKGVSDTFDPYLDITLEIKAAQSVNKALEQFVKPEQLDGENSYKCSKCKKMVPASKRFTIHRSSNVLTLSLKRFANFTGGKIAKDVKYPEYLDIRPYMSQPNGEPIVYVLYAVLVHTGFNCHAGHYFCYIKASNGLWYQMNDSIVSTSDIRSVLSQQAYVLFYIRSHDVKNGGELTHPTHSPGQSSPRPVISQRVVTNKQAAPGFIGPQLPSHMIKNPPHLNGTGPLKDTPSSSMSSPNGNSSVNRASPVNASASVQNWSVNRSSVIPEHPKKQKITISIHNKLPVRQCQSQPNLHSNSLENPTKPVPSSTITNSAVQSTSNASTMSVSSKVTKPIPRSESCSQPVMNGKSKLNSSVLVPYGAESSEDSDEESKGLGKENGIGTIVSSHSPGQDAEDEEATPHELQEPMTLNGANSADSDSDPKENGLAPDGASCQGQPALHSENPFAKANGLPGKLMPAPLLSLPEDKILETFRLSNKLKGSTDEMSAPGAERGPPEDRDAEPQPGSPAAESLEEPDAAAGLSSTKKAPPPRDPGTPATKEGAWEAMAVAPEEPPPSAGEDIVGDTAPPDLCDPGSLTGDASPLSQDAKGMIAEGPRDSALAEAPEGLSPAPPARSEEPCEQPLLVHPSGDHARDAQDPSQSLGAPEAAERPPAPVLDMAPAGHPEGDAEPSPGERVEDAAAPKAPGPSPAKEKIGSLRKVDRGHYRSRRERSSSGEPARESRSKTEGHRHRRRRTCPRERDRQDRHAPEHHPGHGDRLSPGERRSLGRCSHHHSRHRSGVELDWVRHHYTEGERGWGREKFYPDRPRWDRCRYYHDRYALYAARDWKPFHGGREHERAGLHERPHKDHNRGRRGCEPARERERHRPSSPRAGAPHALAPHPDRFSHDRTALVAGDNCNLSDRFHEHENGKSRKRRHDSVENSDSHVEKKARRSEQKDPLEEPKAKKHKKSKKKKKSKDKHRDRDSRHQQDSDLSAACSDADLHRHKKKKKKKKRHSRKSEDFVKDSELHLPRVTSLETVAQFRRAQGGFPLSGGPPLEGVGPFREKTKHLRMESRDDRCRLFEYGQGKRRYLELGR
Outline: (§1)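 Using Biotin-Ahx-Ub-VS at 0.5 µM final for 1 h, DUBs were labelled in HEK293T lysate (495 µg per sample) that had first been treated in triplicate with fragment at 200 µM or vehicle for 3 h. NeutrAvidin enrichment, LysC and trypsin digestion and diaPASEF LC-MS/MS followed. Spectronaut label-free quantities were global-median-normalised. Values are average log2 fragment/vehicle ratios by unpaired t-test, using proteins with ≥2 unique peptides.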

USP46 = USP46 (UniProt P62068)
Outline: as §1

USP47 = biological target: T2, USP47 (UniProt Q96K76)
T2 sequence (whole entry): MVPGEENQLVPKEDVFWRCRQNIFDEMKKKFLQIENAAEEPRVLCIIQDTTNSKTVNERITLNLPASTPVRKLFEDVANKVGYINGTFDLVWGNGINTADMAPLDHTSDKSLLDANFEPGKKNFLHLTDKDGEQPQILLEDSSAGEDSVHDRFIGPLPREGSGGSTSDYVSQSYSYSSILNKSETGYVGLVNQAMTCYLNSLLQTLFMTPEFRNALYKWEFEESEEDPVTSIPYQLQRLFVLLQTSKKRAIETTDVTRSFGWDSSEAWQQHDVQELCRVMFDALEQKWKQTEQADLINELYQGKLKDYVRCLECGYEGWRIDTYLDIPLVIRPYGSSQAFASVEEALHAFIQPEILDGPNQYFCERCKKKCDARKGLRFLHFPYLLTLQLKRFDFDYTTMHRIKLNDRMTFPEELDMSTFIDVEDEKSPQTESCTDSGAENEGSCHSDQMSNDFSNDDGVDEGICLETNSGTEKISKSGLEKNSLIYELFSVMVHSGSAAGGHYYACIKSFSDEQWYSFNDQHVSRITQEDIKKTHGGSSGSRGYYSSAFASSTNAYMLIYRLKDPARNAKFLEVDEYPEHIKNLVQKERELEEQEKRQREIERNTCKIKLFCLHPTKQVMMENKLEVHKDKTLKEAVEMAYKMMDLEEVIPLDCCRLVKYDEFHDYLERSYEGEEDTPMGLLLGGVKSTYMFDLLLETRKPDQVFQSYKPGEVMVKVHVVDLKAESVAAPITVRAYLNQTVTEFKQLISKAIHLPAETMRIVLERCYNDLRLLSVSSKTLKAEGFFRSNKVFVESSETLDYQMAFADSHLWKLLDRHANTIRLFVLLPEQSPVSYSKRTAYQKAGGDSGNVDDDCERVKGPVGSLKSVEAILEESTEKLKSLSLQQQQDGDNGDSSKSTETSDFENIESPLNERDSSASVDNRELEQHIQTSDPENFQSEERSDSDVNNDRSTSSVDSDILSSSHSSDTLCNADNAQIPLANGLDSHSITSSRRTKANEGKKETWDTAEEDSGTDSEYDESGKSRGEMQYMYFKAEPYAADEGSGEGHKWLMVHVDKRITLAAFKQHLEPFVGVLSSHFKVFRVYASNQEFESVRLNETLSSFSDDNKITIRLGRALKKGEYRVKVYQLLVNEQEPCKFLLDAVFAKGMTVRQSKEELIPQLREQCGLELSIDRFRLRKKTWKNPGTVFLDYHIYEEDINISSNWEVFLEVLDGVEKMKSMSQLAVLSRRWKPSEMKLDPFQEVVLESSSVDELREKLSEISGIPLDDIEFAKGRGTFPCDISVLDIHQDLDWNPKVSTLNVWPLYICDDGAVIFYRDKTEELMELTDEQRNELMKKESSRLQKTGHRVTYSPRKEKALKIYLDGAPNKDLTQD
Outline: as §1

USP48 = biological target: T3, USP48 (UniProt Q86UV5)
T3 sequence (whole entry): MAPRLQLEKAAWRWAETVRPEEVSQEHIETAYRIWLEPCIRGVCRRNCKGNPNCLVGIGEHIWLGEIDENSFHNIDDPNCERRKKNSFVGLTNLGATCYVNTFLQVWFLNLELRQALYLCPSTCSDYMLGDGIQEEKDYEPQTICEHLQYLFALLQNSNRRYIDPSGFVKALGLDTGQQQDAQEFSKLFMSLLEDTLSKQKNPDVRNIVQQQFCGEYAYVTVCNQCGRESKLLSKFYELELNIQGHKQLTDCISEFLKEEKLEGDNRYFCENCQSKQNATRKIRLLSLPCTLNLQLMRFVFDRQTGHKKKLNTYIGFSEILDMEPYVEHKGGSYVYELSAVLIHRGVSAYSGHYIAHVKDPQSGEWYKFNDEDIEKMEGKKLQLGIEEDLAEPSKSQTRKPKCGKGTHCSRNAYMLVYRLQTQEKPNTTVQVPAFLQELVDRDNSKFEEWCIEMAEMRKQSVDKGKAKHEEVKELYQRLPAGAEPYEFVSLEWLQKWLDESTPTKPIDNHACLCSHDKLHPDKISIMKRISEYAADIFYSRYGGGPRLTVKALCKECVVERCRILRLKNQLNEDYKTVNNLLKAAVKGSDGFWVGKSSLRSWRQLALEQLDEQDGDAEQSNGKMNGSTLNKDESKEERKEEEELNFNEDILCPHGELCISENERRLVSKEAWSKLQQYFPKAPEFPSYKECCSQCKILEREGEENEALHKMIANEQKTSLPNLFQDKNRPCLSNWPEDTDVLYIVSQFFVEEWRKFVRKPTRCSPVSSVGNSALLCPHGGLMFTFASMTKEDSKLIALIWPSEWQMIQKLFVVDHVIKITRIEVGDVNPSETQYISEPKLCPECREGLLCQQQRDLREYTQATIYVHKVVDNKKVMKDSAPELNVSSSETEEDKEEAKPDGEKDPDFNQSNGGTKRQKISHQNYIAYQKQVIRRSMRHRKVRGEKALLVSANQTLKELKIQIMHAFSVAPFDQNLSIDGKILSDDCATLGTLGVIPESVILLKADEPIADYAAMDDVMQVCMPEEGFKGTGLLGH
Outline: as §1

USP5 = biological target: T4, USP5 (UniProt P45974)
T4 sequence (whole entry): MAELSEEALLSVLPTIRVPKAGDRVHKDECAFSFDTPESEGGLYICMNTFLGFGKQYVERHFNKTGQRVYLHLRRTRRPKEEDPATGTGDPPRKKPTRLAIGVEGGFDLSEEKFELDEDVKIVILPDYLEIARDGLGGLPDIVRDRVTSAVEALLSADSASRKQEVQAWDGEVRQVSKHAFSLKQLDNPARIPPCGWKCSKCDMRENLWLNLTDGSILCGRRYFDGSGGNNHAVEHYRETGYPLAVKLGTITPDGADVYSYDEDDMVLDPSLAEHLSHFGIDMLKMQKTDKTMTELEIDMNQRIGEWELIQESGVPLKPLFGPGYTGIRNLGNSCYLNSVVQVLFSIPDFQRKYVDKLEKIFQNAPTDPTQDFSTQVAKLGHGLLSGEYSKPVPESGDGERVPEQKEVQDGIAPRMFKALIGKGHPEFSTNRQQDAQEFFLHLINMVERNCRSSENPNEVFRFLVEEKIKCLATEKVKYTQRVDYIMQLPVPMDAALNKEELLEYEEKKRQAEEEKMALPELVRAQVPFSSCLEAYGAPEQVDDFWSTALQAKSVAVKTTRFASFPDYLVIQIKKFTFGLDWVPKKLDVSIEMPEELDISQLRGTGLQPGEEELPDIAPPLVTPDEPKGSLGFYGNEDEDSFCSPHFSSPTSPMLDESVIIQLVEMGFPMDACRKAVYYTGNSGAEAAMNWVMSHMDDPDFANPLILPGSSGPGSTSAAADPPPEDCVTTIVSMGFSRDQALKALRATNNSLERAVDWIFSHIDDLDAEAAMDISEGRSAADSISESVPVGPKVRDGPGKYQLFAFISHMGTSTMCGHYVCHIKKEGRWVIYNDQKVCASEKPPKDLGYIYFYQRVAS
Outline: as §1

USP54 = USP54 (UniProt Q70EL1)
Outline: as §1

USP7 = USP7 (UniProt Q93009)
Outline: as §1

USP8 = biological target: T5, USP8 (UniProt P40818)
T5 sequence (whole entry): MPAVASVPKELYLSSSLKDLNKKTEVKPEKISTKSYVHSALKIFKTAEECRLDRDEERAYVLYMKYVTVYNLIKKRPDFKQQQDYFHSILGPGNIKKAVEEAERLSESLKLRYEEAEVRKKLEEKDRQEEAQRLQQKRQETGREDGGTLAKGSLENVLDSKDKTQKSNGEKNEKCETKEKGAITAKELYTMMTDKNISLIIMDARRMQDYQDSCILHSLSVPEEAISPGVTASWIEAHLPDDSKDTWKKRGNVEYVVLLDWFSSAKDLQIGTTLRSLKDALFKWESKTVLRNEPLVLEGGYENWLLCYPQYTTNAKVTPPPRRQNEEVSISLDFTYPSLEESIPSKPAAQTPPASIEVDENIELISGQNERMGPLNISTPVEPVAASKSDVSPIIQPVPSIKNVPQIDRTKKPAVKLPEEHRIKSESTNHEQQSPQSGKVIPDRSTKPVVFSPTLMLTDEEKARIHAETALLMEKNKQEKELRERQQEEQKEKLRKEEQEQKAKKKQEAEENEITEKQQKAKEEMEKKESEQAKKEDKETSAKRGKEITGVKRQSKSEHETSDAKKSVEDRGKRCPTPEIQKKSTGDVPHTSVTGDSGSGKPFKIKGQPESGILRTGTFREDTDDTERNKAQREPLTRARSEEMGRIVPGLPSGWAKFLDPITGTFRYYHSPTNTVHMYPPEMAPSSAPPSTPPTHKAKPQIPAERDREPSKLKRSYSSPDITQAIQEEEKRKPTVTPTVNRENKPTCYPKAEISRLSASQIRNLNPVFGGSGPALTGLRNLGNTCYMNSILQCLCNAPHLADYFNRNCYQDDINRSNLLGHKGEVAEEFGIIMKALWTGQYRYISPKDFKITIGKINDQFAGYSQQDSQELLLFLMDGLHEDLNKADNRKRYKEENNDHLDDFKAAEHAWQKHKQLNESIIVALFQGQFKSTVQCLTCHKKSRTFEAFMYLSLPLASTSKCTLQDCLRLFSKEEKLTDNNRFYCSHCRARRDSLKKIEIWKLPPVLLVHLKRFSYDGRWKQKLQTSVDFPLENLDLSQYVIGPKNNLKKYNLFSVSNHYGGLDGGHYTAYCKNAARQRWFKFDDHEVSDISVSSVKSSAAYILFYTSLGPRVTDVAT
Outline: as §1

Measured: log2 ratio of Biotin-Ahx-Ub-VS probe labelling

Sequence of USP54 (Q70EL1 whole entry): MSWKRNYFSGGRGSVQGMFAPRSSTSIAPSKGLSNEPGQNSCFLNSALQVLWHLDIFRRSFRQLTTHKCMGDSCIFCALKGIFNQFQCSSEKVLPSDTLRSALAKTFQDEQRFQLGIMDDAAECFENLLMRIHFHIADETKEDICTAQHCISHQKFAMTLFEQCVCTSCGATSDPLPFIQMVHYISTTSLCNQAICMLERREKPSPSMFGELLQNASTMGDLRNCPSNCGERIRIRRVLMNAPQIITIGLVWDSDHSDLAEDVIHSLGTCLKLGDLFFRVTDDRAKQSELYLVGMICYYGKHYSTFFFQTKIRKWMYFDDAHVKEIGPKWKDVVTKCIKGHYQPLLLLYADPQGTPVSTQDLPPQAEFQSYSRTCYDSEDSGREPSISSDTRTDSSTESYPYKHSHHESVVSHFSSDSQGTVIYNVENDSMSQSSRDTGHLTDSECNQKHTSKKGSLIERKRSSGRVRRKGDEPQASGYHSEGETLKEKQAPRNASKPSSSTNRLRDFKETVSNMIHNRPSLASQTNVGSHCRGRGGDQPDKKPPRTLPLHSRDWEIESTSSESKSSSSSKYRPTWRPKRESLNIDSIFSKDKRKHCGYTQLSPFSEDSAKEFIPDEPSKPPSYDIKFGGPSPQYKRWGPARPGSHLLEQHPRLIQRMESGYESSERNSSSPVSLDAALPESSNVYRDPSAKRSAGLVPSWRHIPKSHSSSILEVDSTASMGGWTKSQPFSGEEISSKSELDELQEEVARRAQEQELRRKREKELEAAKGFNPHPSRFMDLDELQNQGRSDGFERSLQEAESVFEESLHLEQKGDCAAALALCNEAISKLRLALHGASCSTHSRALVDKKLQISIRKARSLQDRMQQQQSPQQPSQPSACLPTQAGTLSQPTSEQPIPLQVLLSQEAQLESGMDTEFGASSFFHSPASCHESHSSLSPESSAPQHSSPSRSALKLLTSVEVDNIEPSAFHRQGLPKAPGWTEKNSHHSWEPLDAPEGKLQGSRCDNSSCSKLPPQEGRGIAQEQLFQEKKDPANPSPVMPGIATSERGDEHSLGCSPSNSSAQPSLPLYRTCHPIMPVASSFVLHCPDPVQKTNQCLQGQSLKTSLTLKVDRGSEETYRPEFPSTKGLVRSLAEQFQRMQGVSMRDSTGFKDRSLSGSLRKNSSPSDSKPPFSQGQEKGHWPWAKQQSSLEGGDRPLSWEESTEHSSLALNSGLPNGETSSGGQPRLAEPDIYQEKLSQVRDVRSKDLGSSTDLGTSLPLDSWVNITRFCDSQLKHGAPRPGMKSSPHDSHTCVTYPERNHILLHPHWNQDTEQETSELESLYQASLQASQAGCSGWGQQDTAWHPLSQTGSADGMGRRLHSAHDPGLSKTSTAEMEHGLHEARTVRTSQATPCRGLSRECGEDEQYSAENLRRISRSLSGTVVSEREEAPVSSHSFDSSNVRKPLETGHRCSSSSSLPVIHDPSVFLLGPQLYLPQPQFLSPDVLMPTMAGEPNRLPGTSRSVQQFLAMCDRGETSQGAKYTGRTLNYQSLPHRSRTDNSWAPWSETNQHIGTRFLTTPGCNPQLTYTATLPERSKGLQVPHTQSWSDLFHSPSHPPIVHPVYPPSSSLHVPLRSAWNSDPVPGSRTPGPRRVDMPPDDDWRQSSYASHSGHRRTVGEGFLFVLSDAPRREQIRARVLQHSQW
Sequence of USP46 (P62068 whole entry): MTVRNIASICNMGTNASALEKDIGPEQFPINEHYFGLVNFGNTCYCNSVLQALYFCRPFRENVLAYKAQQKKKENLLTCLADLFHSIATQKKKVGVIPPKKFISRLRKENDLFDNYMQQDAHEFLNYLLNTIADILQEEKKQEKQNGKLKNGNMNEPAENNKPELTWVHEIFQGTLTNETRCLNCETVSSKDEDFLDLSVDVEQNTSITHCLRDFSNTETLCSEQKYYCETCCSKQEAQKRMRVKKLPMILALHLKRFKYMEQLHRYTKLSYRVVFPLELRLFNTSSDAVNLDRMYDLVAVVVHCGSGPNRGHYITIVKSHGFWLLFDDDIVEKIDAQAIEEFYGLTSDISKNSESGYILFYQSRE
Sequence of USP7 (Q93009 whole entry, looked up): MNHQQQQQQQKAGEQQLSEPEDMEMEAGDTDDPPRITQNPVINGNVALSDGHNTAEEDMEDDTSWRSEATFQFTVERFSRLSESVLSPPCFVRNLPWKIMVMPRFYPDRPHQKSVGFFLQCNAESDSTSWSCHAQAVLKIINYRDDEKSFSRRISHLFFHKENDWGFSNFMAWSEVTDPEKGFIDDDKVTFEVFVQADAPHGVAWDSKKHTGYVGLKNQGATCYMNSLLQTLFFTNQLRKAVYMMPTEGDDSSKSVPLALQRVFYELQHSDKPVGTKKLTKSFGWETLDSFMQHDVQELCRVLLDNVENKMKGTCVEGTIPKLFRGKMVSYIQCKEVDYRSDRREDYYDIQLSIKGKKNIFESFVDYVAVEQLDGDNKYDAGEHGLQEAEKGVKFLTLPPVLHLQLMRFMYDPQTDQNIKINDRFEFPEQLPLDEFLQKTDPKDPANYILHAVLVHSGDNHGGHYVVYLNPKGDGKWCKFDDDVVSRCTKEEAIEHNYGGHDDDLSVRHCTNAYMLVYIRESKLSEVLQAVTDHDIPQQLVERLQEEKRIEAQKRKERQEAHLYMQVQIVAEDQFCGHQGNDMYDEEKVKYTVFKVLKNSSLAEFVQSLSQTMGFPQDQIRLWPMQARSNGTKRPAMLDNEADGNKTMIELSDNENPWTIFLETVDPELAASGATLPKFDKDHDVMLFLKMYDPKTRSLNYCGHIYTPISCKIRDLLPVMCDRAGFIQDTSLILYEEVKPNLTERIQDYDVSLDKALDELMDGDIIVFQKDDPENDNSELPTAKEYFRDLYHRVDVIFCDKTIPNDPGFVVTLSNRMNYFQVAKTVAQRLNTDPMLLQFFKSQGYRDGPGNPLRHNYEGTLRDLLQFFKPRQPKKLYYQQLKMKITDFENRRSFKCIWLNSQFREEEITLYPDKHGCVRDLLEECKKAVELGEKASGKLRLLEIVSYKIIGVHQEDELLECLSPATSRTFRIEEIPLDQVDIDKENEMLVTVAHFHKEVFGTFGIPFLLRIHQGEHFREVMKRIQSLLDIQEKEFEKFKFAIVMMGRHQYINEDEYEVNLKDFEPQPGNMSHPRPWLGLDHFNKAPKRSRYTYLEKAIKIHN

O=C(CCl)NC1(c2ccc3c(c2)OCCO3)CCCC1
inactive: USP42 -0.0517 | USP46 -0.105 | USP47 -0.898 | USP48 -0.261 | USP5 0.179 | USP54 1.09 | USP7 -0.305 | USP8 -0.374
